High-throughput results: PubChem BioAssay, National Center for Advancing Translational Sciences (NCATS)
Shiga toxin inh: A qHTS for Small Molecule Inhibitors of Shiga Toxin; Vero cells, Shiga toxin protein synthesis inhibition reporter; inhibition, % at 38.7 µM; actives 9.2% (n = 290,000); AID 2315, 2010; in the data active means inhibition mostly above about 28%, no sharp cut-off; inactive means mostly below about 43%; further: 0% is about no effect
Pf growth 48h: Primary qHTS for delayed death inhibitors of the malarial parasite plastid, 48 hour incubation; actives 5.9% (n = 310,000); Potency, µM (doses to about 28.7 µM), for inactives: top-dose activity change, negative = inhibition, usual class: inhibitors; P. falciparum luciferase growth in erythrocytes, 48 h; further: potency means the concentration at half of the fitted maximal effect; on the % scale 0 is the no-effect control and ±100 the full control effect
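Luciferase-expressing parasites in RBCs, 2% Hct / 0.1% parasitemia final; RPMI 1640 + 0.5% Albumax; 37 C, 5% CO2, one generation; luminescence read-out, lower signal = inhibition.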
Pf growth 96h: Primary qHTS for delayed death inhibitors of the malarial parasite plastid, 96 hour incubation | P. falciparum luciferase reporter growth, 96 h | AID 504834, 2011 | actives 6.9% (n = 320,000) | Potency, µM (doses to about 28.7 µM), for inactives: at the highest dose activity change, negative = inhibition, most hits filed as inhibitors; further: potency means the concentration at half of the fitted maximal effect; on the % scale 0 is the no-effect control and ±100 the full control effect
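Luminescence readout: decreased luciferase signal marks inhibited growth of reporter-expressing P. falciparum in infected red cells (2% hematocrit, 0.05% parasitemia final), exposed to compound two generations (96 h, 37 C, 5% CO2).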
MARV entry inh: qHTS for inhibitors of binding or entry into cells for Marburg Virus | Potency, µM (series often up to 37.8 µM), for inactives: at the top dose activity change, negative = inhibition, actives largely listed as inhibitors | actives 1.8% (n = 300,000) | Marburg virus pseudotyped entry inhibition, cell reporter; calls by dose curve; tested in HEK293 cells; further: potency means the concentration at half of the fitted maximal effect; on the % scale 0 is the no-effect control and ±100 the full control effect
CHX counter: Cycloheximide Counterscreen for Small Molecule Inhibitors of Shiga Toxin. cell reporter, cycloheximide protein synthesis inhibition counterscreen. max response, %. actives 12% (n = 300,000); in the data active means max response mostly above about 13%, no sharp cut-off; inactive means mostly below about 14%; further: read at 38.3 µM for the half of the compounds with a filed dose; 0% is about no effect
Lassa entry inh: qHTS for Inhibitors of binding or entry into cells for Lassa Virus. Lassa virus pseudotype entry inhibition, cell reporter. Potency, µM (highest dose often 37.9 µM), inactives show at the highest dose activity change, negative = inhibition, actives largely listed as inhibitors. actives 1.2% (n = 300,000). AID 540256, 2011; calls by dose curve; tested in HEK293 cells; further: potency means the concentration at half of the fitted maximal effect; on the % scale 0 is the no-effect control and ±100 the full control effect; nearly all actives have a fitted effect of over 50% in size
* = called active by the depositor; ? = inconclusive; · = no result given; [ ] = remark or other dose. Rows were chosen to be rich in hits. Some 19% of all compounds tested hit in one or more screens of this group. Unless noted, the call rests on the fitted dose curve; in most records, active means well fitted inhibition curve with a large enough effect; inconclusive means small, poorly fitted or top-dose-only effect, or another doubt; inactive means no such curve, though single readings can be large or run the other way.

SMILES	Shiga toxin inh	Pf growth 48h	Pf growth 96h	MARV entry inh	CHX counter	Lassa entry inh
COc1ccc(-c2nnc(SCC(=O)Nc3sc4c(c3C#N)CCC4)n2CC2CCCO2)cc1 (stereo not drawn)	-0.4	-2.3%	7.4%	-14.2%	0.9	-23.2%
COC(=O)c1ccc(C(=O)OC)c(NC(=O)CS(=O)(=O)Cc2ccccc2)c1	-8.1	5.8%	5.22µM*	?	-1.3	-1.4%
CNc1ccc(Br)cc(C(=O)/C=C/c2cccc(OC)c2OC)c1=O	4.5	?	?	10.6%	-1.9	-21.0%
O=C(c1ccc(Cl)c([N+](=O)[O-])c1)N(c1ccccn1)c1ccccn1	30.1	-18.3%	-3.0%	-20.3%	-2.1	-7.1%
CC1(C(=O)Nc2ccc3c(c2)OCO3)CC1(Cl)Cl (stereo not drawn)	28.9*	19.9%	24.2%	28.9%[46.1 µM]	16.1*	25.3%[46.1 µM]
C=CCNC(=S)N1CCN(S(=O)(=O)c2ccc(C)cc2)CC1	3.1	?	-19.0%	·	0.5	·
CC1CC=CC2C1C(=O)N(Cc1ccccc1)C2c1ccc2ccccc2c1C=Cc1ccccc1 (stereo not drawn)	8.5	·	·	·	6.3	·
c1ccn(-c2ccc(N3CCOCC3)cc2)c1	49.0*	?	105.8%	13.2%	37.9*	10.2%
Cc1cccc(C(C)C)c1NC(=O)C(C)OC(=O)Cc1n[nH]c(=O)c2ccccc12 (stereo not drawn)	·	1.7%	25.6%	?	·	4.8%
CCSc1nc(N2CCOCC2)c2c(c1C#N)CC(C)(C)N(C)C2	-6.1	·	5.22µM*	-25.3%[46.1 µM]	-8.2	-9.1%
CC1CCN(CCCNC(=O)C2CCC(CNS(=O)(=O)c3cccc4nsnc34)CC2)CC1 (stereo not drawn)	-17.4	-3.8%	?	·	-0.5	·
Cc1cccc(NC(=O)C2(c3ccccc3)CC2(Cl)Cl)c1 (stereo not drawn)	13.3	?	?	-5.2%	3.4	-0.9%
CCn1c(=O)n(CC)c2cc(N3CCCC3)c(NC(=O)c3cc(Cl)ccc3OC)cc21	-3.8	?	8.28µM*	20.2%[46.1 µM]	-2.2	-22.1%[46.1 µM]
Cc1cccc(Nc2ncnc3ccccc23)c1	29.6	64.3%	-19.9%	-10.1%	34.5*	-1.6%
O=C(Nc1nc2ccccc2[nH]1)c1cccc(Cl)c1	91.1*	47.7%	154.2%	·	44.1*	·
Cn1c(=O)c([N+](=O)[O-])c(Cl)c2ccccc21	2.6	-7.4%	-3.1%	?	-1.4	?
COc1ccc(-c2nc3c(n2O)CCC/C3=N\O)cc1	76.7	71.8%	156.3%	17.1%	27.3*	11.6%
CCOC(=O)C(Cc1c[nH]c2ccccc12)NC(=O)CNC(C)=O (stereo not drawn)	-7.3	1.2%	?	-2.0%	2.4	-2.0%
CN1CCN(c2nc(-c3ccncc3)nc3ccccc23)CC1	-1.7	9.28µM*	·	7.94µM*	-5.2	-5.1%
CC(=NNC(=O)c1ccncc1)c1cccc(Br)c1	·	·	·	1.3%[46.1 µM]	·	3.0%[46.1 µM]
Cc1ccc(Sc2ccc(N3CCCC(C(=O)Nc4ccc(F)cc4F)C3)nn2)cc1 (stereo not drawn)	·	·	·	?	·	0.891µM*
CC[C@H](C)[C@H](NC(=O)[C@H](CO)NC(=O)[C@H](CC(N)=O)NC(=O)[C@H](CC(C)C)NC(=O)[C@H](Cc1ccc(O)cc1)NC(=O)[C@H](CCCCN)NC(=O)[C@H](CCCCN)NC(=O)[C@@H](NC(=O)[C@H](C)NC(=O)[C@H](CCSC)NC(=O)[C@H](CCC(N)=O)NC(=O)[C@H](CCCCN)NC(=O)[C@H](CCCNC(=N)N)NC(=O)[C@H](CC(C)C)NC(=O)[C@H](CCCNC(=N)N)NC(=O)[C@@H](NC(=O)[C@H](Cc1ccc(O)cc1)NC(=O)[C@H](CC(N)=O)NC(=O)[C@H](CC(=O)O)NC(=O)[C@@H](NC(=O)[C@H](Cc1ccccc1)NC(=O)[C@@H](NC(=O)[C@H](C)NC(=O)[C@H](CC(=O)O)NC(=O)[C@H](CO)NC(=O)[C@@H](N)Cc1cnc[nH]1)C(C)C)[C@@H](C)O)[C@@H](C)O)C(C)C)C(=O)N[C@@H](CC(C)C)C(=O)N[C@@H](CC(N)=O)C(N)=O	-1.0	·	·	·	-4.5	·
CCOC(=O)c1sc(Nc2nc3cc4c(cc3s2)OCO4)cc1C	81.9*	8.28µM*	9.28µM*	-9.8%	43.2*	-6.1%
Cc1ccc(SCc2cn3c(C)csc3n2)cc1	74.0*	183.3%	?	?	44.1*	?
CCn1nnnc1SCC(=O)Nc1nc2ccccc2s1	9.8	16.7%	-11.8%	12.0%[46.1 µM]	21.4*	7.1%
SMILES	Shiga toxin inh	Pf growth 48h	Pf growth 96h	MARV entry inh	CHX counter	Lassa entry inh
COc1cccc(C(=O)CN2CCN(S(=O)(=O)c3ccc(Br)cc3)CC2)c1	24.2	-1.6%	53.0%	-0.2%[46.1 µM]	-1.3	7.2%
CCc1ccc(C(=O)/C=C2\Sc3ccccc3NC2=O)cc1	88.2*	69.2%	37.3%	25.6%	50.3*	-12.4%
COC(=O)c1sccc1NC(=O)c1ccccc1F	18.7	·	8.3%	0.3%[46.1 µM]	-4.5	1.0%[46.1 µM]
CNC(=O)/C(C#N)=C/c1c(N2CCN(c3cccc(Cl)c3)CC2)nc2c(C)cccn2c1=O	-6.7	-20.6%	?	-9.2%	-6.0	?
O=C1CC(Nc2ccc(N3CCOCC3)cc2)C(=O)N1c1cccc(C(F)(F)F)c1 (stereo not drawn)	6.5	?	1.4%	1.5%	-0.3	·
CN(C(=O)CCCN1CCCC1=O)C1CCCN(Cc2ccccc2F)C1 (stereo not drawn)	-8.1	-4.6%	?	-2.0%	-0.3	-3.9%
CC[C@@]12C(=O)N(c3ccc(OC)cc3)C(=O)N1[C@H](c1cccc(C)c1)[C@@H]1C(=O)N(Cc3ccccc3)C(=O)[C@@H]12	-1.6	?	13.1µM*	·	-2.1	·
COc1ccc(Cl)cc1NC(=S)NCc1ccc(S(N)(=O)=O)cc1	42.6	18.6%	11.7µM*	?	-3.1	3.5%
CC(=O)Nc1ccc(S(=O)(=O)N2CCC(C(=O)NCCC(=O)Nc3nccs3)CC2)cc1	-6.0	?	?	·	-1.5	·
O=C(O)c1cccc(Nc2nc(C(F)(F)F)nc3ccccc23)c1	19.9	58.6%	23.0%	?	10.6	1.5%
C/C(N)=C(/C#N)C(=O)COC(=O)c1cc2c(s1)CCC(C)C2 (stereo not drawn)	93.2*	44.4%	71.5%	2.0%[46.1 µM]	67.7*	11.7%
N#Cc1nc(NCC(F)F)nc(Nc2cc(F)cc(F)c2)n1	·	10.4µM*	?	·	·	·
COc1ccccc1-c1nnc(C2CCN(S(=O)(=O)c3ccccc3[N+](=O)[O-])CC2)o1	-3.4	-11.7%	?	·	-2.9	·
O=C(NCc1ccccn1)Nc1cccc(Cl)c1	43.4*	·	?	?	29.3*	0.9%
O=C(NCCOc1ccccc1)C1CCC(=O)N(CCc2ccc(Cl)cc2)C1 (stereo not drawn)	32.5	-2.9%	?	?	19.4*	-3.9%
COc1ccccc1/C=C1\SC(=S)N(CCC(=O)Nc2cc(C)on2)C1=O	-10.5	-7.4%	9.28µM*	?	-6.4	-22.2%
CCC(=O)Nc1ccc(NC(=S)NC(=O)/C=C/c2ccccc2)cc1	-7.2	9.6%	-7.5%	?	5.3	?
COC(=O)Nc1nc2ccccc2[nH]1	·	·	·	20.3%	·	-3.3%
COC(=O)c1ccc(CSc2nc3sc4c(c3c(=O)n2C)CCCC4)o1	-11.7	9.8%	?	?	-3.0	?
C=CCNC(=O)c1ccc(N(CC=C)S(C)(=O)=O)cc1	0.5	-9.9%	-14.5%	0.8%[46.1 µM]	-1.3	?
O=C(CC(=O)N/N=C/c1ccc(O)cc1)N/N=C/c1ccc(O)cc1	27.3	15.2%	36.1%	·	-2.2	·
COc1ccccc1C(=O)Nc1ccc(OCC(=O)N2CC(C)CC(C)C2)cc1 (stereo not drawn)	·	-4.8%	?	·	·	·
Cc1ccc(C)c(-n2c3nc(=O)[nH]c(=O)c-3cc3cc([N+](=O)[O-])ccc32)c1	-1.0	25.2%	-3.9%	?	7.9	3.16µM*
Cc1ccc(-c2nnc(N(C)C(=O)c3ccncc3)s2)cn1	31.5	54.1%	?	5.2%[46.1 µM]	-1.8	12.6%
